High-throughput results: PubChem BioAssay, several laboratories
LGR2 antag: inhibitors of bursicon-induced LGR2 CRE-luciferase signal, primary screen, cell-based, HEK293, CRE-luciferase reporter, bursicon stimulation; Drosophila bursicon receptor LGR2 (rickets); bursicon-stimulated, 4 h; inhibition, % at 9.99 µM; actives 0.35% (n = 380,000);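 active = drop in luminescence signal, shown as inhibition above about 50% in the replicate tests, limit read from the data, passing the limit was not always enough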;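 note: agonist challenge used bursicon conditioned medium at about half maximal strength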
Mdm2 MdmX PPI: inhibitors of human Mdm2-MdmX association, primary screen, cell-based, luminescence, split luciferase, SaOS-2, uHTS. Protein Mdm4 (Homo sapiens) + E3 ubiquitin-protein ligase Mdm2 (Homo sapiens), …. SaOS-2 split-luciferase Mdm2/MdmX complementation. inhibition, % at 8 µM. actives 3% (n = 330,000). AID 485346, 2010;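 active = inhibition of at least 50% at 8 µM in the primary screen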
HSP90 refold inh: HSP90 inhibitors, primary screen, cell lysate, luminescence | Heat shock protein HSP 90 (rabbit reticulocyte lysate; luciferase refolding) | Rabbit reticulocyte lysate, luciferase refolding luminescence, 3 h | inhibition, % at 5.6 µM | actives 0.91% (n = 290,000) | AID 1789, 2009;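 active = inhibition above the screen-wide mean plus 3 SD, computed separately per campaign, cut at about 16% in these data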;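 note: 0% = DMSO wells and 100% = 60 µM geldanamycin wells; inhibitors lower the luminescence because luciferase stays unfolded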
CF NFkB inh: inhibitors of PAF-induced NF-kB signaling, primary screen, cell-based, GFP fluorescence, uHTS; KKLEB NF-kB-GFP reporter, GFP fluorescence overnight; inhibition, % at 5 µM; actives 0.86% (n = 360,000); AID 588850, 2011;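 active = at least 50% inhibition at 5 µM, scaled per plate between neutral and stimulator controls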;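 note: PAF is a Pseudomonas aeruginosa culture filtrate used as stimulus; plate controls were PAF-stimulated DMSO wells for no effect and unstimulated DMSO wells for full effect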
Peg3 promoter: Peg3 promoter-driven luciferase inhibitors, primary screen, cell-based, HeLa, luciferase luminescence; HeLa PEG-Prom luciferase reporter, overnight; inhibition, % at 20 µM; actives 1.7% (n = 360,000); AID 588405, 2011;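 active = inhibition of at least 50% at 20 µM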
KKLEB cytotox: cytotoxicity in KKLEB CF airway cells, primary screen, cytotoxicity control for CF NF-kB inhibitor project, cell-based, uHTS, fluorescence assay plates; KKLEB CF airway cells viability, ATPlite luminescence, overnight; hits give low values; cells stimulated with P. aeruginosa culture filtrate; activity change (cytotoxicity), % at 5 µM; actives 0.36% (n = 360,000); AID 602141, 2011;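 active = corrected activity change at or below -50% at 5 µM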
HSP90 confirm: HSP90 inhibitors, confirmation, cell lysate, luminescence | actives 64% (n = 2,300) | AID 1846, 2009 | inhibition, % at 5.9 µM | shares compounds with HSP90 refold inh | rabbit reticulocyte lysate, luciferase refolding luminescence, 3 h; in the data active = inhibition above about 18%;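 note: 0% = vehicle wells and 100% = reference inhibitor wells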
luciferase ctr: firefly luciferase inhibitors, HSP90 counter-screen, confirmation, artefact control for HSP90 inhibitor project, biochemical, luminescence, triplicate; shares compounds with HSP90 refold inh; purified native firefly luciferase; inhibition, % at 5.9 µM; actives 48% (n = 2,300);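 active = inhibition above the mean inhibition of all tested sample wells plus 3 SD, cut at about 10% in these data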;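 note: 0% = DMSO with luciferase and 100% = wells lacking luciferase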
The depositor's hits bear a star; ? = inconclusive; · = no result shown. Hits are enriched below; roughly 3.6% of the tested compounds scored in any of these assays.

SMILES	LGR2 antag	Mdm2 MdmX PPI	HSP90 refold inh	CF NFkB inh	Peg3 promoter	KKLEB cytotox	HSP90 confirm	luciferase ctr
O=C(O)c1ccc(N/N=C/c2c[nH]c3ccccc23)cc1	59.1*	-0.4	81.7*	15.8	67.2*	-0.9	89.1*	86.0*
O=C(CSc1nnc(-c2cccnc2)o1)Nc1ccc(Br)cc1	0.3	14.4	18.2*	-26.4	-107.3	5.0	-5.4	-5.8
Cc1cc2cc(CNC(=S)NC3CCCCC3)ccc2n1C	5.3	17.8	19.6*	-8.1	-6.6	10.1	3.6	-2.3
COc1ccc(S(=O)(=O)N(C)C[C@H]2Oc3ccc(NS(=O)(=O)c4ccc(C)cc4)cc3C(=O)N([C@H](C)CO)C[C@@H]2C)cc1	-17.8	·	·	·	·	·	·	·
CCOC(=O)c1cn2nc(N3CCCCC3)ccc2n1	88.2*	42.4	39.1*	-2.4	-5.0	-6.1	72.0*	58.9*
CN1CCN(C(=O)C[C@H]2C[C@H]3c4cc(NC(=O)NC5CCCCC5)ccc4O[C@H]3[C@H](CO)O2)CC1	13.2	·	·	·	·	·	·	·
COc1ccc(N(C)C(=O)Nc2ccc3nsnc3c2)cc1	-23.7	·	20.9*	2.4	-35.5	5.8	0.2	-12.4
C[C@@H]1CN([C@@H](C)CO)C(=O)Cc2cc(NS(=O)(=O)c3ccc(F)cc3)ccc2O[C@@H]1CN(C)S(C)(=O)=O	-19.4	·	·	·	·	·	·	·
Cc1oc(-c2ccc(-c3ccccc3)cc2)nc1CN(C)C1CCOC1 (configuration not stated)	-98.4	-86.3	74.7*	-11.7	-246.3	17.9	86.0*	-1.6
CN(C)CC(=O)N1[C@H](CO)[C@H](c2ccccc2-c2ccc(C(=O)N(C)C)cc2)[C@@H]1C#N	-6.4	·	·	·	·	·	·	·
Cc1ccc(C2NC(=O)NC3=C2CCc2ccccc23)cc1 (configuration not stated)	-12.1	7.6	22.9*	-21.1	-46.6	7.0	51.5*	67.3*
Cc1ccc(S(=O)(=O)N(C)C[C@@H]2Oc3c(NC(=O)Nc4c(C)noc4C)cccc3C(=O)N([C@@H](C)CO)C[C@H]2C)cc1	-1.2	·	·	·	·	·	·	·
CCOC(=O)Nc1ccc2c(c1)N(C(=O)CCN(CC)CC)c1ccccc1CC2	2.8	-5.1	26.4*	5.1	7.2	-5.9	-0.9	-2.8
C/C(=N/Nc1ccc(C(=O)O)cc1)c1ccc(O)c(O)c1O	-0.3	17.1	29.3*	14.2	-33.8	-22.5	53.6*	45.0*
COCC(=O)Nc1ccc2c(c1)C(=O)N(C)[C@H]1CC[C@@H](CC(=O)Nc3ccccc3)O[C@@H]1CO2	16.7	·	·	·	·	·	·	·
CCC(=O)Nc1ccc2c(c1)C(=O)N(C)[C@H]1CC[C@@H](CC(=O)NCCc3ccncc3)O[C@@H]1CO2	-7.4	·	·	·	·	·	·	·
COc1ccc(NC(=O)c2oc3ccccc3c2NC(=O)C2CC2)c(OC)c1	-5.1	19.8	1.4	-14.0	21.7	8.9	·	·
Cc1ccc(/C=C2\SC(N3CCCC3)=NC2=O)cc1	-68.6	-2.5	-0.9	·	·	·	·	·
CCOC(=O)c1cc(-c2ccccc2)sc1NC(=O)C(C)N1C(=O)NC(C)(c2ccc(Cl)cc2)C1=O (configuration not stated)	·	42.8	18.0*	16.5	-0.2	1.9	9.2	-6.4
CNC[C@@H]1OCCCC[C@H](C)Oc2ccc(NS(=O)(=O)c3cn(C)cn3)cc2C(=O)N([C@@H](C)CO)C[C@H]1C	29.8	·	·	·	·	·	·	·
O=C(O)c1ccc(N/N=C/C(Br)=C/c2ccccc2)cc1	-81.9	-75.0	24.1*	5.7	-193.8	9.7	50.3*	34.6*
Cc1oc(-c2ccc(-c3ccccc3)cc2)nc1CN(CCO)C(C)C	-65.1	-83.8	85.2*	9.9	-131.7	-19.0	93.5*	21.0*
CO[C@H]1CN(C)C(=O)c2cc(NC(C)=O)ccc2OC[C@H](C)N(Cc2ccc(F)cc2)C[C@H]1C	5.9	·	·	·	·	·	·	·
Cc1ccc2nc(-c3ccc(O)c(O)c3)cn2c1	?	-57.6	30.2*	-14.6	-112.4	5.1	41.1*	9.7*
COc1cccc(N2CCN(c3nc(C)c(C)c(=O)[nH]3)CC2)c1	31.1	-0.7	-2.3	-8.5	13.8	3.5	·	·
SMILES	LGR2 antag	Mdm2 MdmX PPI	HSP90 refold inh	CF NFkB inh	Peg3 promoter	KKLEB cytotox	HSP90 confirm	luciferase ctr
NC(=S)N/N=C/c1cn(-c2ccccc2)nc1-c1cccnc1	4.4	0.6	30.2*	-24.3	-78.7	-7.9	1.3	-7.5
CCCCn1c(NC(C)=O)c(C#N)c2nc3ccccc3nc21	·	19.4	23.6*	-0.2	16.5	-7.0	2.6	-2.0
Cn1cc(/C=N/Nc2ccccc2)c2ccccc21	-14.6	-0.6	2.7	-8.7	-91.2	-4.7	·	·
C[C@H]1CN([C@@H](C)CO)C(=O)c2cc(NS(=O)(=O)c3ccc(F)cc3)ccc2O[C@@H]1CN(C)Cc1ccc(C(=O)O)cc1	-10.2	·	·	·	·	·	·	·
O=C(Nc1ccc(CN2CCOCC2)cc1)c1cc2ccccn2n1	78.1*	28.7	44.7*	-4.4	19.5	2.3	61.5*	41.2*
COc1ccc(-c2ccn(-c3cccc(F)n3)n2)cc1	-82.4	2.1	21.8*	18.4	-112.4	-11.5	33.0*	18.5*
Cc1ccc(S(=O)(=O)N[C@H]2CC[C@H](CC(=O)N3CCN(c4ccccc4)CC3)O[C@@H]2CO)cc1	-7.4	·	·	·	·	·	·	·
COc1ccc(S(=O)(=O)N(C)C[C@@H]2Oc3ccc(NC(=O)C4CCCCC4)cc3CC(=O)N([C@@H](C)CO)C[C@H]2C)cc1	-2.3	·	·	·	·	·	·	·
CC1(C)CC(=O)C=C(c2ccc(Oc3ccccc3)cc2)C1=O	-18.9	·	·	-1.0	-14.9	-21.0	·	·
O=C(c1ccc([N+](=O)[O-])cc1)N1CCN(C(=O)c2ccco2)CC1	9.5	28.4	21.1*	6.0	-6.2	13.0	3.3	-4.2
CCOC(=O)/C(=N\Nc1ncnc2ccccc12)c1ccc(OC)cc1	-13.0	-39.4	18.1*	-37.1	-196.4	4.1	23.1*	-27.9
Nc1cc2nn(-c3ccccc3)nc2cc1Cl	·	·	42.6*	-16.5	-286.9	3.9	18.1*	-8.2
O=C(C[C@H]1C[C@@H]2c3cc(NC(=O)c4cccnc4)ccc3O[C@@H]2[C@H](CO)O1)NC1CCCC1	3.2	·	·	·	·	·	·	·
CO[C@H]1CN(C)C(=O)c2cc(C#N)ccc2OC[C@@H]2O[C@H](CC[C@H]2OC)CCN(C)C(=O)[C@@H]1C	0.1	·	·	·	·	·	·	·
Brc1ccc(C2Nc3cccc4cccc(c34)N2)o1	·	7.0	19.0*	-11.2	-6.2	0.5	10.8	-17.6
C[C@@H]1CN([C@H](C)CO)C(=O)c2cc(NS(=O)(=O)c3ccccc3)ccc2O[C@@H](C)CCCCO[C@H]1CN(C)C(=O)Nc1ccc2c(c1)OCO2	-3.1	·	·	·	·	·	·	·
